Experimental data published in PubChem BioAssay AID1159580 (chemical genetic matrix, 2015).
Several values for one entry are separate records, joined by “and”; a condition that tells them apart may be missing. Equal entries are not always repeated. The whole screen tested about 5,500 compounds, of which about 2,000 (36%) were called active. Inconclusive results (about 18%) are left out. No stated cut-off is given here; in the data, active means normalized growth mostly below about 0.91 (no sharp cut-off); inconclusive means no clear call, values can overlap the other calls; inactive means mostly above about 0.92. The list shows a part of the results.

Assay: chemical genetic growth profiling, strain panel (AID 1159580);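 further: tested at 20 µM; growth read once vehicle control cultures reached saturation at 30 °C; 1 = growth at the plate median or of vehicle wells; lower values mean less growth of the strain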
Settings: S. cerevisiae deletion strains, growth OD

Measured: normalized growth

CC1(C)C(=O)C=C[C@@]2(C)C1=C(O)C(=O)[C@]1(C)C2CC[C@@]2(C)[C@H](c3ccoc3)C[C@H]3O[C@]321 (stereo not given in full)
inactive: locus YAL021C, strain ccr4, active compounds read low 0.995 | locus YAL030W, strain snc1, active compounds read low 0.96 | locus YBR021W, strain FUR4, active compounds read low 0.996 | locus YBR171W, strain sec66, active compounds read low 0.916 | locus YBR229C, strain ROT2, active compounds read low 0.923 | locus YCL069W, strain vba3, active compounds read low 0.959 | locus YCR088W, strain abp1, active compounds read low 0.962 | locus YDL005C, strain med2, active compounds read low 0.957 | locus YDL040C, strain nat1, active compounds read low 0.957 | locus YDL185W, strain tfp1, active compounds read low 0.955 | locus YDR001C, strain nth1, active compounds read low 0.967 | locus YDR069C, strain doa4, active compounds read low 0.99 | locus YDR334W, strain swr1, active compounds read low 0.965 | locus YDR335W, strain msn5, active compounds read low 0.969 | locus YDR388W, active compounds read low 0.982 | locus YEL037C, strain rad23, active compounds read low 0.966 | locus YEL061C, strain CIN8 (second series), active compounds read low 0.95 | locus YER016W, strain bim1, active compounds read low 0.934 | locus YER110C, active compounds read low 0.978 | locus YER111C, strain swi4, active compounds read low 0.925 | locus YFR010W, strain ubp6, active compounds read low 0.95 | locus YGL078C, strain dbp3, active compounds read low 0.934 | locus YGL167C, strain pmr1, active compounds read low 0.954 | locus YGL227W, strain vid30, active compounds read low 0.949 | locus YGL240W, strain doc1, active compounds read low 0.916 | locus YHR079C, strain IRE1 (second series), active compounds read low 0.972 | locus YHR094C, strain hxt1, active compounds read low 0.975 | locus YHR200W, strain rpn10, active compounds read low 0.951 | locus YIL073C, strain SPO22, active compounds read low 0.868 | locus YJL092W, strain hpr5, active compounds read low 0.961 | locus YJL115W, strain asf1, active compounds read low 0.969 | locus YJL134W, strain LCB3, active compounds read low 0.966 | locus YJL154C, strain vps35, active compounds read low 0.977 | locus YJL168C, strain set2, active compounds read low 0.985
active: locus YAL026C, strain drs2, active compounds read low 0.893 | locus YBL061C, strain skt5, active compounds read low 0.884 | locus YBR009C, strain hhf1, active compounds read low 0.672 | locus YBR023C, strain chs3, active compounds read low 0.908 | locus YBR231C, strain swc5, active compounds read low 0.901 | locus YBR279W, strain paf1, active compounds read low 0.908 | locus YCL011C, strain gbp2, active compounds read low 0.827 | locus YCL016C, strain dcc1, active compounds read low 0.901 | locus YCL029C, strain bik1, active compounds read low 0.879 | locus YCL061C, strain MRC1, active compounds read low 0.897 | locus YDL035C, strain GPR1, active compounds read low 0.641 | locus YDL074C, strain BRE1, active compounds read low 0.377 | locus YDL101C, strain DUN1, active compounds read low 0.786 | locus YDL134C, strain PPH21, active compounds read low 0.608 | locus YDL192W, strain arf1, active compounds read low 0.743 | locus YDR101C, strain arx1, active compounds read low 0.843 | locus YDR137W, strain rgp1, active compounds read low 0.602 | locus YDR159W, strain sac3, active compounds read low 0.549 | locus YDR162C, strain NBP2, active compounds read low 0.226 | locus YDR195W, strain ref2 0.785 | locus YDR297W, strain sur2, active compounds read low 0.869 | locus YDR318W, strain mcm21, active compounds read low 0.762 | locus YDR392W, strain spt3, active compounds read low 0.219 | locus YDR502C, strain sam2, active compounds read low 0.833 | locus YEL003W, strain gim4, active compounds read low 0.851 | locus YER015W, strain faa2, active compounds read low 0.902 | locus YER155C, strain BEM2 (second series), active compounds read low 0.814 | locus YER155C, strain BEM2, active compounds read low 0.57 | locus YER167W, strain BCK2, active compounds read low 0.768 | locus YGL086W, strain mad1, active compounds read low 0.767 | locus YGL173C, strain kem1, active compounds read low 0.872 | locus YGL248W, strain PDE1, active compounds read low 0.766 | locus YGL253W, strain hxk2, active compounds read low 0.871 | locus YGR078C, strain PAC10, active compounds read low 0.513 | locus YGR135W, strain pre9, active compounds read low 0.854 | locus YGR252W, strain gcn5, active compounds read low 0.734 | locus YHR013C, strain ard1, active compounds read low 0.842 | locus YHR027C, strain rpn1, active compounds read low 0.917 | locus YHR030C, strain SLT2, active compounds read low 0.697 and 0.536 | locus YHR079C, strain IRE1, active compounds read low 0.821 | locus YHR129C, strain ARP1, active compounds read low 0.613 | locus YHR142W, strain chs7, active compounds read low 0.8 | locus YIL066C, strain RNR3, active compounds read low 0.381 | locus YIL125W, strain kgd1, active compounds read low 0.928 | locus YIR030C, strain dcg1, active compounds read low 0.907 | locus YJL095W, strain BCK1 (second series), active compounds read low 0.777 | locus YJL095W, strain BCK1, active compounds read low 0.363 and 0.62 | locus YJL129C, strain trk1, active compounds read low 0.776 | locus YJL164C, strain tpk1, active compounds read low 0.838 | locus YJL166W, strain qcr8, active compounds read low 0.748 | locus YJL187C, strain SWE1 (second series), active compounds read low 0.808
